Data published in a collection of fitness landscapes (doi:10.1038/s41467-024-54723-y).
Over roughly 18,000 sequences, “TetR repression strength (sort-seq, GFP reporter)” has its median near 0.23; the highest 2% begin near 0.68. Only a selection was taken, and the highest values are over-represented in it overall.

The sequences below were run against TetR (class B, Tn10) (UniProt P04483) (assay: TetR repression strength (sort-seq, GFP reporter) (relative to tetO2 = 1); higher = stronger repression). Settings: E. coli.
TetR (class B, Tn10), sequence (P04483 whole entry): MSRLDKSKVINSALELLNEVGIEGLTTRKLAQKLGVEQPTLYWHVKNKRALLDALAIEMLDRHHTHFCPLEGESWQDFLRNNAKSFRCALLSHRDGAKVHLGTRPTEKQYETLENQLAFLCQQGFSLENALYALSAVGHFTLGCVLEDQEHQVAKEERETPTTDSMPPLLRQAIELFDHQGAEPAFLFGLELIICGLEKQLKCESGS
How it was run: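 Repression strength was calculated by subtracting the read-weighted mean bin from the top bin index plus one and dividing by the unaltered operator's value. The plasmid library was low-copy in E. coli SIG10-MAX, with eight randomized operator positions between a constitutive promoter and sfGFP and constitutive TetR. Cultures grew 5 h at 37 °C in LB containing 50 µg/mL chloramphenicol before 10^6 cells were sorted by FACS into 13 fluorescence bins, each sequenced on Illumina. Three independent transformations were averaged for members having ≥30 reads in all replicates and a CV ≤0.5.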
For TCCCTCTCAGTGACAGAGA, the TetR repression strength was 0.607.
TCCCCGTGAGTCGATGAGA gave a TetR repression strength of 0.313.
In the case of TCCCTAGTAGTACGAGAGA, the TetR repression strength is reported as 1.22.
Sequence TCCCACGGAGTCACCGAGA has a TetR repression strength of 0.205.
For TCCCCGAGAGTGCTGGAGA, the TetR repression strength was 0.252.
For TCCCTGGCAGTTCATGAGA, the TetR repression strength was 0.199.
TCCCTTGCAGTTAACGAGA gave a TetR repression strength of 0.104.
In the case of TCCCGCTCAGTGCCTGAGA, the TetR repression strength is reported as 0.348.
In the case of TCCCCGCCAGTGACCGAGA, the TetR repression strength is reported as 0.207.
TCCCGCTCAGTTGGGGAGA was tested, and the TetR repression strength was 0.186.
For TCCCCTGCAGTGGGGGAGA, the TetR repression strength was 0.225.
Sequence TCCCGTTAAGTGCCTGAGA has a TetR repression strength of 0.419.
For TCCCGGGCAGTGGGCGAGA, the TetR repression strength was 0.253.
TCCCGGTTAGTTCGAGAGA showed a TetR repression strength of 0.0821.
Sequence TCCCTGAAAGTCTGCGAGA has a TetR repression strength of 0.134.
Sequence TCCCGGTCAGTGAAAGAGA has a TetR repression strength of 0.692.
Work on TCCCCCGGAGTAGAGGAGA yielded a TetR repression strength of 0.187.
Work on TCCCCGCCAGTAAAAGAGA yielded a TetR repression strength of 0.389.
TCCCGTCTAGTTTCCGAGA showed a TetR repression strength of 0.169.
In the case of TCCCGATAAGTAGCTGAGA, the TetR repression strength is reported as 0.921.
For TCCCAATGAGTAGGGGAGA, the TetR repression strength was 0.0811.
TCCCCGGGAGTTAATGAGA gave a TetR repression strength of 0.517.
TCCCAGCCAGTTATGGAGA was tested, and the TetR repression strength was 0.169.
With TCCCTACGAGTACTCGAGA the TetR repression strength was 0.207.
With TCCCAACAAGTGAATGAGA the TetR repression strength was 0.336.
TCCCTAACAGTGGTAGAGA gave a TetR repression strength of 0.415.
TCCCCGTCAGTGCGCGAGA showed a TetR repression strength of 0.229.
TCCCCTTCAGTTACTGAGA gave a TetR repression strength of 0.28.
For TCCCGGACAGTGTAGGAGA, the TetR repression strength was 0.295.
TCCCTGCAAGTGGAAGAGA gave a TetR repression strength of 0.276.
In the case of TCCCTGACAGTCGGTGAGA, the TetR repression strength is reported as 0.106.
For TCCCTATCAGTGCCAGAGA, the TetR repression strength was 0.743.
Sequence TCCCATACAGTTGGAGAGA has a TetR repression strength of 0.37.
TCCCTTAAAGTCTAAGAGA gave a TetR repression strength of 0.539.
For TCCCTTAGAGTCCTGGAGA, the TetR repression strength was 0.0777.
Work on TCCCAGGAAGTCAGGGAGA yielded a TetR repression strength of 0.235.
In the case of TCCCTATCAGTTGTTGAGA, the TetR repression strength is reported as 0.441.
TCCCCGTTAGTTTTGGAGA gave a TetR repression strength of 0.104.
In the case of TCCCTGTTAGTGCCAGAGA, the TetR repression strength is reported as 0.193.
TCCCTTTAAGTGCGCGAGA was tested, and the TetR repression strength was 0.764.
For TCCCGGCGAGTAGAAGAGA, the TetR repression strength was 0.418.
TCCCGAATAGTGAGGGAGA was tested, and the TetR repression strength was 0.127.
TCCCTATCAGTCAAAGAGA gave a TetR repression strength of 0.636.
Work on TCCCTGTCAGTCGGTGAGA yielded a TetR repression strength of 0.378.
Sequence TCCCTAGTAGTGCTTGAGA has a TetR repression strength of 0.594.
In the case of TCCCCATCAGTTCCTGAGA, the TetR repression strength is reported as 0.721.
Work on TCCCGAGTAGTCCTCGAGA yielded a TetR repression strength of 0.207.
Work on TCCCGACGAGTACATGAGA yielded a TetR repression strength of 0.629.
Work on TCCCAGTGAGTGTCGGAGA yielded a TetR repression strength of 0.183.
In the case of TCCCTAAGAGTGATGGAGA, the TetR repression strength is reported as 0.243.
Work on TCCCACTCAGTGATAGAGA yielded a TetR repression strength of 0.701.
TCCCTAAGAGTGCTGGAGA showed a TetR repression strength of 0.768.
TCCCGGGTAGTCAAGGAGA gave a TetR repression strength of 0.296.
Sequence TCCCAGTGAGTTGGAGAGA has a TetR repression strength of 0.303.
For TCCCTGTGAGTGAGAGAGA, the TetR repression strength was 0.407.
In the case of TCCCATAAAGTTCAAGAGA, the TetR repression strength is reported as 0.224.
In the case of TCCCGAAGAGTAAGTGAGA, the TetR repression strength is reported as 0.207.
In the case of TCCCTTACAGTCTACGAGA, the TetR repression strength is reported as 0.405.
Sequence TCCCTATGAGTTTGAGAGA has a TetR repression strength of 0.33.
TCCCTAACAGTGAATGAGA showed a TetR repression strength of 0.46.
TCCCTATAAGTGGCCGAGA showed a TetR repression strength of 0.719.
With TCCCTTCAAGTGCCCGAGA the TetR repression strength was 0.415.
Sequence TCCCAGGCAGTTGACGAGA has a TetR repression strength of 0.698.
For TCCCAGGCAGTGCAGGAGA, the TetR repression strength was 0.143.
For TCCCAGACAGTGCTCGAGA, the TetR repression strength was 0.855.
In the case of TCCCGGTCAGTCTGCGAGA, the TetR repression strength is reported as 0.194.
Work on TCCCGCCAAGTAAAAGAGA yielded a TetR repression strength of 0.298.
For TCCCGATCAGTGCTAGAGA, the TetR repression strength was 0.657.
TCCCAGTAAGTGTCGGAGA gave a TetR repression strength of 0.811.
In the case of TCCCATTGAGTGCACGAGA, the TetR repression strength is reported as 0.443.
TCCCGGATAGTATGAGAGA gave a TetR repression strength of 0.24.
With TCCCTAGGAGTAGGAGAGA the TetR repression strength was 0.268.
With TCCCGAGAAGTGAAAGAGA the TetR repression strength was 0.0859.
TCCCAGGCAGTGCCGGAGA gave a TetR repression strength of 0.748.
In the case of TCCCGACGAGTCGACGAGA, the TetR repression strength is reported as 0.178.
Work on TCCCATAAAGTGCTCGAGA yielded a TetR repression strength of 0.225.
With TCCCAAAGAGTGGGCGAGA the TetR repression strength was 0.0498.
Work on TCCCGATAAGTCGTCGAGA yielded a TetR repression strength of 0.0276.
Sequence TCCCTTCTAGTTACTGAGA has a TetR repression strength of 0.464.
With TCCCTATCAGTAATTGAGA the TetR repression strength was 0.787.
TCCCTAGCAGTCTTCGAGA gave a TetR repression strength of 0.495.
For TCCCGAGTAGTGAGGGAGA, the TetR repression strength was 0.242.
Sequence TCCCTGTGAGTCTCAGAGA has a TetR repression strength of 0.365.
With TCCCCAACAGTGTTGGAGA the TetR repression strength was 0.292.
For TCCCACAAAGTGGCGGAGA, the TetR repression strength was 0.306.
Work on TCCCTTCAAGTGCTCGAGA yielded a TetR repression strength of 0.24.
TCCCTTTCAGTAGCGGAGA was tested, and the TetR repression strength was 0.798.
With TCCCCGACAGTTGCGGAGA the TetR repression strength was 0.0545.
Sequence TCCCATCTAGTTGGAGAGA has a TetR repression strength of 0.371.
TCCCTGAAAGTGACGGAGA was tested, and the TetR repression strength was 0.506.
In the case of TCCCGAGCAGTGATCGAGA, the TetR repression strength is reported as 0.708.
In the case of TCCCTGTAAGTCAGCGAGA, the TetR repression strength is reported as 0.494.
Sequence TCCCTGGGAGTTATAGAGA has a TetR repression strength of 0.354.
In the case of TCCCGTGCAGTGATTGAGA, the TetR repression strength is reported as 0.165.
TCCCAGACAGTGCGAGAGA gave a TetR repression strength of 0.219.
For TCCCATATAGTTTAGGAGA, the TetR repression strength was 0.0773.
For TCCCTATCAGTGATGGAGA, the TetR repression strength was 0.999.
Sequence TCCCACCAAGTGGGTGAGA has a TetR repression strength of 0.139.
Work on TCCCCGGAAGTCTAGGAGA yielded a TetR repression strength of 0.113.
TCCCCGGAAGTTACGGAGA showed a TetR repression strength of 0.343.
With TCCCTATCAGTGGAAGAGA the TetR repression strength was 0.722.
TCCCCGTCAGTTTGCGAGA gave a TetR repression strength of 0.741.
TCCCGAATAGTCGACGAGA gave a TetR repression strength of 0.165.
TCCCTCATAGTGGGCGAGA gave a TetR repression strength of 0.213.
